# Results published in PubChem BioAssay.
# Biological target: Calmodulin-1 (Homo sapiens) (UniProt P0DP23)
# Assay: calcium-bound CALM1 binders on microarrays, profiling panel, artefact control for SMM control-protein annotation, biochemical, small-molecule microarray, Cy5-labelled CALM1, plus calcium (AID 1112);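 further: score merges spot fluorescence with signal to noise from triplicate slides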
# Settings: Cy5-CALM1 binding fluorescence, higher = more signal
row,SMILES,composite z-score
1,[N-]=[N+]=Nc1ccccc1C[C@]1(C(=O)NCCN2CCOCC2)N=C(c2ccc(OCCCO)cc2)O[C@H]1c1ccccc1,0.129
2,CCOC(=O)C[C@H]1[C@H](OC(=O)c2ccc(-c3ccccc3)cc2)[C@@H](NC(=O)c2ccc3ccccc3c2)c2cc(OCCCO)ccc2N1C(=O)Cc1ccc(OC)cc1,0.171
3,CC(C)(C)OC(=O)CC[C@@]1(C(=O)O)N=C(c2ccc(OCCCO)cc2)O[C@@H]1c1ccccc1N=[N+]=[N-],1.07
4,O=C1C[C@]2(c3ccc([N+](=O)[O-])cc3)C(=O)N(CC(F)(F)F)c3cc(CO)ccc3[C@H]2N1CC12CC3CC(CC(C3)C1)C2,-0.285
5,O=C1OCCC=C[C@H]2OC34C=CCN(c5ccc6ccccc6c5)C(=O)[C@H]3N(CCCCCO)C(=O)[C@@H]4C12 (some centres undefined),-0.0432
6,Cc1cc(C)c(C(O)C2C=CC3C(=O)N(c4ccccc4)C(=O)C3N2Nc2ccc(C#N)cc2)c(C)c1 (centres undefined),1.17
7,C=C[C@@H](COC(C)=O)N(Cc1ccccc1[N+](=O)[O-])S(=O)(=O)c1ccc(Br)cc1,-0.0348
8,COCCOC(=O)N1C(=O)[C@@]2(c3cc(C#Cc4ccc(OC)cc4)ccc31)[C@H](C(=O)N1CCN(c3ncccn3)CC1)[C@H]1C(=O)O[C@H](c3ccccc3)[C@H](c3ccccc3)N1[C@@H]2c1ccc(O)cc1,0.217
9,CCOC(=O)C[C@H]1[C@H](OC(=O)c2ccc(-c3ccccc3)cc2)[C@@H](NC(=O)c2ccc(-c3ccccc3)cc2)c2cc(OCCCO)ccc2N1C(=O)Cc1ccc(OC)cc1,-0.971
10,COC(=O)[C@@]1(Cc2ccccc2)[C@H]2c3cc(C(=O)N4CCCC4)n(C)c3C[C@H]2CN1C(=O)c1ccccc1,0.961
11,COC(=O)[C@@]1(Cc2ccccc2N=[N+]=[N-])COC(c2ccc(OCCCO)cc2)=N1,0.0554
12,CC(C)C(=C=CC[C@@H](O)c1ccccc1OCCO)C[C@@H](O)c1ccccn1,-0.34
13,O=C(O)[C@H]1C[C@H]2C(=O)NCC(=O)N2[C@H]1c1ccc(O)cc1,-0.0282
14,C=CC[C@]1(C(=O)N2CCOCC2)N=C(c2ccc(OCCCO)cc2)O[C@H]1c1ccccc1,1.14
15,COc1cc(C(O)C2C=CC3C(=O)N(c4ccccc4)C(=O)C3N2Nc2ccc(C#N)cc2)cc(OC)c1OC (centres undefined),1.19
16,O=C1O[C@H](c2ccccc2)[C@H](c2ccccc2)N2[C@H]1[C@@H](C(=O)Nc1nc3ccccc3s1)[C@]1(C(=O)Nc3ccccc31)[C@H]2c1ccc(O)cc1,-0.322
17,O=C1O[C@@H](c2ccccc2)[C@@H](c2ccccc2)N2[C@@H](c3ccc(O)cc3)[C@]3(C(=O)Nc4ccc(C#CC5(O)CCCCCC5)cc43)[C@@H](C(=O)N3CCCCCCC3)[C@H]12,1.61
18,O=C1C=CC(=O)[C@@H]2CC(COc3ccccc3)=C3[C@@H](CCc4ccccc4)OB(O)C[C@@H]3[C@H]12,-1.09
19,CCOC(=O)C1=CCC(C(C)(C)C)N(S(=O)(=O)c2ccc(C)cc2)C1 (centres undefined),0.197
20,CCOC(=O)C1=CCC(c2ccc([N+](=O)[O-])cc2)N(S(=O)(=O)c2ccc(C)cc2)C1 (centres undefined),0.548
21,NCCCCCCNC(=O)[C@H]1C[C@H]2C(=O)NCC(=O)N2[C@H]1c1cccc(OCCO)c1,-0.369
22,NC(=O)NCC#Cc1ccc2c(c1)[C@]1(C(=O)N2)[C@H](C(=O)NC[C@H](O)c2ccccc2)[C@H]2C(=O)O[C@H](c3ccccc3)[C@H](c3ccccc3)N2[C@@H]1c1ccc(O)cc1,0.916
23,O=C1N(CCS(=O)(=O)c2ccccc2)Cc2ccccc2[C@H]2OC(c3ccc(OCCCO)cc3)=N[C@@]12CCS(=O)(=O)c1ccccc1,0.38
24,O=C1C2C=CC(C(O)c3ccc(F)cc3)N(Nc3ccccc3)C2C(=O)N1c1ccccc1 (centres undefined),0.619
25,CCOC(=O)C1=C[C@@H](CC)N(S(=O)(=O)c2ccc(C)cc2)[C@H]1c1ccccc1,0.26
26,COc1ccc(CCNC(=O)[C@@]2(c3ccc([N+](=O)[O-])cc3)CC(=O)N(CC34CC5CC(CC(C5)C3)C4)[C@@H]2c2ccc(CO)cc2)cc1,0.084
27,CCC[C@@H]1C=C(C(=O)O)[C@H](c2ccc(C)cc2)N1S(=O)(=O)c1ccc(C)cc1,0.0233
28,[N-]=[N+]=NCc1ccccc1[C@H]1OC(c2ccc(OCCCO)cc2)=N[C@@]1(CCS(=O)(=O)c1ccccc1)C(=O)N1CCOCC1,0.786
29,O=C/C=C/c1ccc2c(c1)OCO2,-0.755
